The entries come from a sample that favours hits as a whole.
TDP1 cell CPT – growth inhibition of DT40 Tdp1-/-;hTDP1 cells with camptothecin (screen for TDP1 inhibitors) | actives 12% (n = 420,000) | Potency, µM (doses to about 46.2 µM), usual class: inhibitors | AID 686979 | chicken DT40 Tdp1-/-;hTDP1 cells + 20 nM CPT, ATP luminescence, 48 h; note: nearly all actives have a fitted effect of over 55% in size
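Chicken DT40 Tdp1-/- cells stably complemented with human TDP1 were seeded at 400 cells/well in medium containing 20 nM camptothecin, exposed to pin-transferred compounds, and grown at 37 °C for at least 48 hr. Viability was read as ATP luminescence.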
HT1080 IDH1KD tx – toxicity to HT-1080 IDH1 knockdown cells (counter line) | Potency, µM (titrated, usually from 46.1 µM), hits mostly cytotoxic | AID 686971 | HT-1080 IDH1 knockdown viability, ATP luminescence, 48 h | actives 2% (n = 360,000)
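Cytotoxicity counter-line: IDH1KD HT-1080, 48 h, CellTiter-Glo. Curves classed by r2, magnitude and activity.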
HT1080-NT tox – kills 2HG-producing HT-1080-NT fibrosarcoma cells. actives 1.6% (n = 360,000). HT-1080-NT fibrosarcoma viability, CellTiter-Glo ATP luminescence, 48 h. Potency, µM (series often up to 46.1 µM), hits mostly cytotoxic. AID 686970;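 note: NT is the 2HG producing partner of a matched IDH1 knockdown line; nearly all actives have a fitted effect of over 55% in size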
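HT-1080-NT; 750 cells/well; 5% FBS RPMI; 48 h compound, 37 degrees C; CellTiter-Glo luminescence; curve fitting and curve-class assignment.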
TDP1 cell noCPT – qHTS for Inhibitors of human tyrosyl-DNA phosphodiesterase 1 (TDP1): qHTS in cells in absence of CPT | Potency, µM (titrated, usually from 46.2 µM), actives largely listed as inhibitors | AID 686978, 2013 | DT40 Tdp1-/- hTDP1 cells, no CPT, ATP luminescence, 48 h | actives 15% (n = 420,000); note: nearly all actives have a fitted effect of over 55% in size
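DT40 Tdp1-/-;hTDP1 cells, no CPT (DMSO vehicle only), 400 cells/well; compounds pin-transferred; ≥48 hr, 37 °C; CellTiter-Glo 30 min RT dark, luminescence read.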
12-LOX inh – blocks human arachidonate 12S-lipoxygenase | P18054 | purified 12hLO, xylenol orange hydroperoxide absorbance | Potency, µM (highest dose often 108 µM), usual class: inhibitors | actives 1.1% (n = 580,000) | AID 1671190
Target sequence (P18054 whole entry, looked up): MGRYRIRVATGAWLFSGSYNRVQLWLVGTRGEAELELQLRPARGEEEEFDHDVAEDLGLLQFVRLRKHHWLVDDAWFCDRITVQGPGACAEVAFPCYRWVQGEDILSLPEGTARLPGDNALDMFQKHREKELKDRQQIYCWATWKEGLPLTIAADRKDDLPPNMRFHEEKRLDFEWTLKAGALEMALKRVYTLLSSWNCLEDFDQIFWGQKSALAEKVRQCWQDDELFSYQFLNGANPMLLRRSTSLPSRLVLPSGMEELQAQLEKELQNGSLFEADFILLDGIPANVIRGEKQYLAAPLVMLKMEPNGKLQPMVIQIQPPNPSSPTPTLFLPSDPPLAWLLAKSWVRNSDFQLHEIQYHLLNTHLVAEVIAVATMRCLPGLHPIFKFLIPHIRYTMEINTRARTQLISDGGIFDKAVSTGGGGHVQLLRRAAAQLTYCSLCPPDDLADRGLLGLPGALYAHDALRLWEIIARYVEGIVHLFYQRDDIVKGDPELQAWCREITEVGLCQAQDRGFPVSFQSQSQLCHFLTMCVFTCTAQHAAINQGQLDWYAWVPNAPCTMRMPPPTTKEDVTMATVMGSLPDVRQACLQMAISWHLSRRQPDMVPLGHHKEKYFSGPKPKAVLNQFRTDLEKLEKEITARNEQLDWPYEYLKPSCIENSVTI
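Hydroperoxide product was detected by ferrous iron/xylenol orange as the 573 to 405 nm absorbance ratio. Arachidonic acid at 40 uM (final) was turned over for 30 min at room temperature by 150 nM human 12hLO, pH 7.0 Hepes buffer, after 15 min compound preincubation.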
IL-1B inflam inh – blocks inflammasome-driven IL-1 beta release; THP-1 LPS/ATP IL-1B secretion, AlphaLISA, 16 h; active compounds read low; activity change, % at 57.5 µM; actives 4.7% (n = 360,000); in the data active = activity change below about -50%; inconclusive = mostly about -30% to -49%
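Secreted IL-1B measured by AlphaLISA bead assay after 16 h compound exposure of THP-1 cells; compounds (final up to 57.5 uM) added 1 h before LPS (250 ng/mL) and ATP (1.25 mM) stimulation; lower signal means less secretion.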
A number is an active result; i = inactive; ? = inconclusive; nt = no result shown. Unless noted, calls come from the whole dose curve; as a rule, active = well fitted curve in the direction sought with a large enough effect; inconclusive = small, poorly fitted or top-dose-only effect, or another doubt; inactive = no such curve, though single readings can be large; an effect the other way counts as inactive or inconclusive.

SMILES | TDP1 cell CPT | HT1080 IDH1KD tx | HT1080-NT tox | TDP1 cell noCPT | 12-LOX inh | IL-1B inflam inh
C[C@H](CO)N1C[C@H](C)[C@H](CN(C)S(=O)(=O)c2cccs2)Oc2ncc(-c3cc4ccccc4o3)cc2C1=O | 23.1µM | i | i | 14.6µM | ? | i
Cc1cc(C)c(C)c(OCCCCN(C)Cc2ccccc2)c1 | ? | i | i | 21µM | i | i
CC(C)(C)[C@H](N)C(=O)N[C@H]1CCC2C3CC=C4C[C@@H](O)CC[C@]4(C)C3CC[C@@]21C (stereo partly drawn) | 4.61µM | ? | ? | 3.66µM | i | -102.2
COc1ccc(Cl)cc1NC(=O)CN(C)C(=O)c1cc(=O)c2cc(C)ccc2o1 | nt | nt | nt | nt | i | nt
CN(C)S(=O)(=O)c1cccc(C(=O)Nc2ccc3c(c2)CCC3)c1 | 16µM | i | i | 18µM | i | i
COC(=O)CNC(=O)C12CC3CC(C)(CC(C)(C3)C1)C2 | nt | nt | nt | nt | i | nt
Cc1ccc(C2CCCN2C(=O)CSc2nnnn2C2CC2)cc1 (stereo not drawn) | nt | nt | nt | nt | i | nt
O=C(Nc1ccc(Cl)c(S(=O)(=O)N2CCCCC2)c1)c1ccncc1 | 14.6µM | i | ? | 13µM | i | i
COc1cc2c(cc1O)CCC1C2CC[C@@]2(C)C1CC[C@@H]2O (stereo partly drawn) | 2.4µM | nt | nt | 1.9µM | ? | nt
O=C(C1CC(=O)N(C2CC2)C1)N1CCC(Oc2ccccc2Cl)CC1 (stereo not drawn) | nt | nt | nt | nt | i | nt
Cc1ccc(-c2csc(-c3nc(-c4cc(C)ccc4C)cs3)n2)c(C)c1 | nt | nt | nt | nt | i | nt
COc1cc(/C=C(\C#N)c2ccccn2)ccc1OCc1ccccc1Cl | 15µM | i | i | ? | i | i
O=C(Nc1ccncc1)c1cc(S(=O)(=O)N2CCCC2)ccc1Cl | ? | i | i | ? | i | i
O=C(CCCl)N1CCN(c2nc(-c3ccccc3)cs2)CC1 | ? | i | i | 16.4µM | ? | i
COc1cc(/C=C2/SC(=S)N(CCC(=O)Nc3ccc(C(=O)O)cc3)C2=O)cc(OC)c1OC | i | i | i | i | ? | ?
C=CCNS(=O)(=O)c1cc(C(=O)O)ccc1F | nt | nt | nt | nt | i | nt
O=C(Cc1ccc(Br)cc1)N1CCN(c2ccccc2O)CC1 | i | i | i | i | ? | i
O=C(CNS(=O)(=O)/C=C/c1ccccc1)OCC(=O)N1CCC(Cc2ccccc2)CC1 | i | i | i | i | i | -84
COc1ccc(CN2C[C@H]3CN(Cc4ccc([N+](=O)[O-])cc4)CCN3C2=O)cc1 | nt | nt | nt | nt | i | nt
C[C@H](CO)N1C[C@H](C)[C@@H](CN(C)C(=O)Nc2ccc(C(F)(F)F)cc2)Oc2c(NC(=O)C3CCCCC3)cccc2C1=O | ? | i | i | ? | i | -58
COc1cccc(OCc2nc3c(n2Cc2ccccc2)C(=O)N(CC2CCOCC2)CCN3)c1 | nt | nt | nt | nt | i | nt
CC(C(=O)N(C)CC(=O)Nc1ccccc1C(F)(F)F)N(C)Cc1cccc(F)c1 (stereo not drawn) | nt | nt | nt | nt | i | nt
COc1ccc(S(=O)(=O)N(C)C[C@H]2Oc3ccc(NC(=O)Nc4ccccc4)cc3C(=O)N([C@H](C)CO)C[C@@H]2C)cc1 | ? | i | i | ? | i | i
COc1ccc(-c2nnc(SCc3nc4ccccc4o3)o2)c(OC)c1 | nt | nt | nt | nt | i | nt
CN(CCc1ccccc1)[C@@H]1[C@H](O)[C@H](CO)O[C@@H]1CNC(=O)c1cccc(F)c1 | nt | nt | nt | nt | i | nt
SMILES | TDP1 cell CPT | HT1080 IDH1KD tx | HT1080-NT tox | TDP1 cell noCPT | 12-LOX inh | IL-1B inflam inh
O=C(CCCN1C(=O)C(c2ccccc2)Oc2cccnc21)NCc1ccccc1F (stereo not drawn) | 16µM | i | i | ? | i | i
O=C(Nc1cccc(F)c1)N1CCN(C/C=C/c2ccccc2)CC1 | i | i | i | i | i | i
C=C1C(=O)OC2C1CC/C(C)=C/CCC1(C)OC21 (stereo not drawn) | 2.3µM | nt | nt | 2.9µM | nt | nt
Cc1cc(N/N=C/c2ccc(N(C)C)cc2)nc(NCc2ccccc2)n1 | 7.3µM | i | i | 5.8µM | i | -61
O=C1OCC(CC2=C(O)C(=O)OC2)=C1O | i | i | i | i | i | i
CC(C)CC(NC(=O)CC12CC3CC(CC(C3)C1)C2)C(=O)NC1=NCCS1 (stereo not drawn) | ? | i | i | 26µM | i | i

High-throughput results (PubChem)
